Among the data in PubChem BioAssay (NCI) are growth values, retold here.

This is part of a sample that, as a whole, favours compounds with a hit. Of some 83,000 tested, about 20% had one in any assay.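 Step 1: grow cells in 96-well plates. Step 2: add test compound at a single concentration. Step 3: incubate 48 h. Step 4: record percent growth.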 Unmarked numbers belong to inactive results. Activity calls are given as the source filed them. How the source made its calls: active means growth percent below 10; inactive means the rest.

One assay concerns SF-268 CNS. Briefly: NCI-60 one-dose screen, 48 h (100 = growth as untreated, 0 = no growth, -100 = all killed). Conditions: 10 µM unless noted.
Turning to `C=C1C(=O)O[C@H]2[C@H]1CC/C(COC(=O)NCc1ccc(Cn3c(=O)sn(CCCC)c3=O)cc1)=C\CC[C@@]1(C)O[C@@H]21`, the growth is 82.4%.
On the same count and under the same terms, the result for `O=C(Nc1ncc(Cc2ccccc2)s1)c1cc(-c2ccccc2)nc2ccccc12` reads 103%; that for `CC(=O)Oc1ccccc1C(=O)N(Cc1ccc2c(Cl)cc(Cl)c(O)c2n1)c1ccccc1`, 39.8%; that for `O=C(Nc1ccccc1)Nc1ccccc1CNc1nc(Nc2ccc(OCCN3CCCC3)cc2)ncc1Cl`, 72.5%.
On the same count and under the same terms, the value for `C#Cc1ccc(NC(=O)Cc2ccc(/C=C/C(=O)c3nccn3C)cc2)cc1` was 38%; that for `O=C(O)c1nn(-c2ccc(Cl)cc2)nc1N1CCCC1` was 98.3%; that for `CCc1ccc(Cc2cnc(NC(=O)c3cc(C)oc3C)s2)cc1` was 48.6%.
Still for that read-out and setting: the result for `O=C(NCCN1CCOCC1)c1cncnc1Nc1ccc2c(ccn2Cc2ccccn2)c1` reads 97.3%; that for `CC/C(=C(/c1ccc(Cl)cc1)c1ccc(OCCN2CCCCCC2)cc1)c1ccccc1`, 81.6%; that for `CC(=O)OCC(=O)O[C@@H]1C[C@]2(C(C)C)O[C@@]1(C)[C@@H]1CC[C@@H](C)[C@H]1[C@@H]2OC(=O)/C=C/c1ccccc1`, 51.5%.
As for `COc1ccc(C(=O)/C=C/c2ccc(C)cc2)cc1S(N)(=O)=O`, the growth is 72.4%.
Still for that read-out and setting: the value for `Cc1ccc(Nc2oc(-c3ccccc3)nc2[P+](c2ccccc2)(c2ccccc2)c2ccccc2)cc1` was 10.6%; that for `COc1ccc(N/N=C/c2ccc3c(c2)Sc2ccccc2N3C)cc1` was 53.7%; that for `COc1ccc(N2C(=O)/C(=C/C(Cl)=C/c3ccc([N+](=O)[O-])cc3)SC2=S)cc1` was 12.3%.
Turning to `COc1ccc(C2=C/C(=C\c3ccccc3O)C(=O)N2Cc2ccccc2)cc1`, the growth was 86.5%.
As for `COC(=O)[C@H]1Cc2c([nH]c3ccccc23)[C@H](c2ccc3c(c2)OCO3)N1`, the growth is 96.3%.
Same read-out and setting: the result for `O=C(Nc1ncc(Cc2ccccc2)s1)c1ccc2c(c1)OCCO2` reads 43.2%; that for `CC(=O)CC(=O)c1ccccc1.[Cu+2]`, 118%; that for `COC1CC(O)C2=C(CC3C(/C(C)=C\CC=C(C)C)CCC3(C)O2)C1=O` (stereo not given), 91.1%.
Take `Nc1c(C(=O)c2ccc(Cl)cc2)sc(Nc2ccccc2)c1-c1nc2ccccc2s1`: the growth is 45.5%.
With `C=CC(=O)Nc1ccc2ncnc(Nc3cccc(NS(=O)(=O)CCC)c3Cl)c2c1`, the growth is 48%.
On the same count and under the same terms, the value for `CCN1C(=O)N(CC)C2C1NC(=S)N2/N=C/C=C/c1ccccc1` (stereo not given) was 20.8%; that for `Oc1cccc2c1NCCC2` was 35.3%; that for `CCOC(=O)c1cnc2sc(-c3ccc(OC)cc3)nc2c1Cl` was 103%.
The same measure, in the same setting: the value for `Cc1ccc2nc(/C=C/c3ccc(N(C)C)cc3)cc(C)c2c1` was 37.3%; that for `C=CCOC(=O)C1=C(C)N(CC)C(=O)N(CC)C1c1c(Cl)n(C)c2ccccc12` (stereo not given) was 87.3%; that for `C=C(C)[C@@H]1CC[C@]2(COC(=O)c3cccnc3)CC[C@]3(C)[C@H](CC[C@@H]4[C@@]5(C)CCCN(C(=O)c6cccnc6)C(C)(C)[C@@H]5CC[C@]43C)[C@@H]12` was 45.5%.
Same read-out and setting: the value for `COc1ccc(C2=NN3C(C2)c2cc(Br)ccc2OC3c2ccncc2)cc1` (stereo not given) was 66.2%; that for `C=CC(=O)NCc1cccc(Nc2ncc(Br)c(NCCCNC(=O)C3CCC3)n2)c1` was -29.4% (active).
`O=C(O)/C=C/c1cn(-c2ccccc2)nc1-c1ccc(F)cc1`: the growth was 83.7%.
For `CCNCCNc1c(C)c(-c2ccc(C(F)(F)F)cc2)c(C#N)c2nc3ccccc3n12`, the growth was 80.8%.
As for `O=C1CCc2c(sc3[nH]c(=S)n(-c4cc(C(F)(F)F)cc(C(F)(F)F)c4)c(=O)c23)C1`, the growth is 19.3%.
On the same count and under the same terms, the value for `COc1cc2cc(Oc3ccc(NC(=O)Nc4ccc(F)c(C(F)(F)F)c4)cc3)c(C)nc2cc1OCCN1CCCCC1` was 76.6%; that for `Cc1ccc2c(c1)CC(O)CC1C(=O)N(CCO)CC(=O)N21` (stereo not given) was 99.7%; that for `CC(C)(C)CC(C)(C)Nc1c(-c2c(O)c3ccccc3oc2=O)nc2sccn12` was 105%.
Same read-out and setting: the result for `O=C1NC(=O)C(=Cc2cc(-c3ccc(Cl)cc3)n(-c3ccccc3)n2)C(=O)N1` reads 105%.
Take `CCOC(=O)c1c2c(n3ccc(NC(=O)CCN4CCCC4)cc13)C(=O)c1ncccc1C2=O`: the growth was -67.8% (active).
On to `COc1ccc(-c2ccc(-c3ccc(C(=N)N)o3)o2)cc1`, for which the growth was 39.8%.
The same measure, in the same setting: the value for `CC(C)c1nc(N(C)S(C)(=O)=O)nc(-c2ccc(F)cc2)c1/C=C/C(=O)C[C@@H](O)CC(=O)O` was 98.5%; that for `CCOc1cc(\C=N/N=C(N)/C(N)=N\N=C/c2ccc(O)c(OCC)c2)ccc1O` was 98.1%.

The next assay has as its system SF-295 CNS. The description is as above. Conditions: 10 µM unless noted.
As for `C=C1C(=O)O[C@H]2[C@H]1CC/C(COC(=O)NCc1ccc(Cn3c(=O)sn(CCCC)c3=O)cc1)=C\CC[C@@]1(C)O[C@@H]21`, the growth is 101%.
Consider `O=C(Nc1ncc(Cc2ccccc2)s1)c1cc(-c2ccccc2)nc2ccccc12`, for which the growth was 107%.
Still for that read-out and setting: the result for `CC(=O)Oc1ccccc1C(=O)N(Cc1ccc2c(Cl)cc(Cl)c(O)c2n1)c1ccccc1` reads 33.2%; that for `O=C(Nc1ccccc1)Nc1ccccc1CNc1nc(Nc2ccc(OCCN3CCCC3)cc2)ncc1Cl`, 73.3%.
On the same count and under the same terms, the value for `C#Cc1ccc(NC(=O)Cc2ccc(/C=C/C(=O)c3nccn3C)cc2)cc1` was 77%.
Still for that read-out and setting: the value for `O=C(O)c1nn(-c2ccc(Cl)cc2)nc1N1CCCC1` was 90.5%.
`CCc1ccc(Cc2cnc(NC(=O)c3cc(C)oc3C)s2)cc1`: the growth is 31.8%.
Same read-out and setting: the value for `O=C(NCCN1CCOCC1)c1cncnc1Nc1ccc2c(ccn2Cc2ccccn2)c1` was 102%; that for `CC/C(=C(/c1ccc(Cl)cc1)c1ccc(OCCN2CCCCCC2)cc1)c1ccccc1` was 98.3%.
The same measure, in the same setting: the result for `CC(=O)OCC(=O)O[C@@H]1C[C@]2(C(C)C)O[C@@]1(C)[C@@H]1CC[C@@H](C)[C@H]1[C@@H]2OC(=O)/C=C/c1ccccc1` reads 88.8%; that for `COc1ccc(C(=O)/C=C/c2ccc(C)cc2)cc1S(N)(=O)=O`, 91.3%.
Same read-out and setting: the result for `Cc1ccc(Nc2oc(-c3ccccc3)nc2[P+](c2ccccc2)(c2ccccc2)c2ccccc2)cc1` reads -85.5% (active).
As to `COc1ccc(N/N=C/c2ccc3c(c2)Sc2ccccc2N3C)cc1`, the growth was 6.85% (active).
Consider `COc1ccc(N2C(=O)/C(=C/C(Cl)=C/c3ccc([N+](=O)[O-])cc3)SC2=S)cc1`, for which the growth is -32.1% (active).
On the same count and under the same terms, the value for `COc1ccc(C2=C/C(=C\c3ccccc3O)C(=O)N2Cc2ccccc2)cc1` was 94%; that for `COC(=O)[C@H]1Cc2c([nH]c3ccccc23)[C@H](c2ccc3c(c2)OCO3)N1` was 99.8%; that for `O=C(Nc1ncc(Cc2ccccc2)s1)c1ccc2c(c1)OCCO2` was 11.9%.
Same read-out and setting: the value for `CC(=O)CC(=O)c1ccccc1.[Cu+2]` was 105%; that for `COC1CC(O)C2=C(CC3C(/C(C)=C\CC=C(C)C)CCC3(C)O2)C1=O` (stereo not given) was 107%; that for `Nc1c(C(=O)c2ccc(Cl)cc2)sc(Nc2ccccc2)c1-c1nc2ccccc2s1` was -24.4% (active).
On the same count and under the same terms, the result for `C=CC(=O)Nc1ccc2ncnc(Nc3cccc(NS(=O)(=O)CCC)c3Cl)c2c1` reads 72.9%; that for `CCN1C(=O)N(CC)C2C1NC(=S)N2/N=C/C=C/c1ccccc1` (stereo not given), 3.58% (active); that for `Oc1cccc2c1NCCC2`, 0.338% (active).
Regarding `CCOC(=O)c1cnc2sc(-c3ccc(OC)cc3)nc2c1Cl`, the growth is 105%.
On the same count and under the same terms, the result for `Cc1ccc2nc(/C=C/c3ccc(N(C)C)cc3)cc(C)c2c1` reads 12.5%.
The same measure, in the same setting: the result for `C=CCOC(=O)C1=C(C)N(CC)C(=O)N(CC)C1c1c(Cl)n(C)c2ccccc12` (stereo not given) reads 69.3%; that for `C=C(C)[C@@H]1CC[C@]2(COC(=O)c3cccnc3)CC[C@]3(C)[C@H](CC[C@@H]4[C@@]5(C)CCCN(C(=O)c6cccnc6)C(C)(C)[C@@H]5CC[C@]43C)[C@@H]12`, 40.9%; that for `COc1ccc(C2=NN3C(C2)c2cc(Br)ccc2OC3c2ccncc2)cc1` (stereo not given), 86.5%.
Still for that read-out and setting: the value for `C=CC(=O)NCc1cccc(Nc2ncc(Br)c(NCCCNC(=O)C3CCC3)n2)c1` was 2.75% (active); that for `O=C(O)/C=C/c1cn(-c2ccccc2)nc1-c1ccc(F)cc1` was 87.7%; that for `CCNCCNc1c(C)c(-c2ccc(C(F)(F)F)cc2)c(C#N)c2nc3ccccc3n12` was 91.4%.
Regarding `O=C1CCc2c(sc3[nH]c(=S)n(-c4cc(C(F)(F)F)cc(C(F)(F)F)c4)c(=O)c23)C1`, the growth was -21.8% (active).
As to `COc1cc2cc(Oc3ccc(NC(=O)Nc4ccc(F)c(C(F)(F)F)c4)cc3)c(C)nc2cc1OCCN1CCCCC1`, the growth is 72.8%.
The same measure, in the same setting: the result for `Cc1ccc2c(c1)CC(O)CC1C(=O)N(CCO)CC(=O)N21` (stereo not given) reads 101%; that for `CC(C)(C)CC(C)(C)Nc1c(-c2c(O)c3ccccc3oc2=O)nc2sccn12`, 98.8%.
Still for that read-out and setting: the value for `O=C1NC(=O)C(=Cc2cc(-c3ccc(Cl)cc3)n(-c3ccccc3)n2)C(=O)N1` was 93.8%.
On the same count and under the same terms, the result for `CCOC(=O)c1c2c(n3ccc(NC(=O)CCN4CCCC4)cc13)C(=O)c1ncccc1C2=O` reads 32.2%.
As for `COc1ccc(-c2ccc(-c3ccc(C(=N)N)o3)o2)cc1`, the growth is 35.6%.
On the same count and under the same terms, the value for `CC(C)c1nc(N(C)S(C)(=O)=O)nc(-c2ccc(F)cc2)c1/C=C/C(=O)C[C@@H](O)CC(=O)O` was 103%; that for `CCOc1cc(\C=N/N=C(N)/C(N)=N\N=C/c2ccc(O)c(OCC)c2)ccc1O` was 106%.
